# Experimental data as given in the supplement of paper PMC12636033.
# ± gives the standard deviation of the averaged measurements. The full ranking holds about 33,000 sequences; the median of “E-score (rank enrichment, -0.5 to 0.5)” is about -0.0028, and the highest 2% start at about 0.23. Shown is part of a subset that was picked to be rich in the highest values.
# System: 2Sb-muMax20 (muMax20 with two 1,3-bis(methyl)benzene Cys staples, A13C/A17C and Q88C/A92C, C-terminal Lys)
# Test: PBM 8-mer E-score (E-score (rank enrichment, -0.5 to 0.5)); higher = stronger preferential binding
# Description: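 Protein binding microarray (universal PBM chip covering all 10-mers in fixed probe flanks) with chemically synthesized human Max(13-93) bHLH-LZ analogs (not full-length Max) bearing noncanonical residues (hArg, Tha, Aib, Nle at 65) and aromatic Cys staples. Read-out per 8-mer (and its reverse complement): E-score (rank-based enrichment, -0.5 to 0.5) and Z-score of median probe intensity.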
row,Sequence,PBM 8-mer E-score
1,GTCAATTA,-0.0609 ± 0.042
2,AGCAGGCT,-0.169 ± 0.016
3,CAGACATG,-0.0511 ± 0.076
4,CGCGTCGC,-0.0885 ± 0.02
5,CAATGGTA,0.0764 ± 0.11
6,CGGAATGC,-0.00566 ± 0.015
7,TACCCTCA,0.0472 ± 0.026
8,CATACTCG,0.0129 ± 0.075
9,ATACAACA,0.239 ± 0.053
10,CACGAGAA,-0.0119 ± 0.064
11,CGCAGACG,-0.0875 ± 0.1
12,AACAGCGA,-0.213 ± 0.047
13,CATGTAGC,0.084 ± 0.043
14,CACCCCTG,0.0699 ± 0.055
15,ACTATTAT,0.194 ± 0.027
16,CCATACAA,0.115 ± 0.024
17,ATTGATGC,0.125 ± 0.018
18,ACCTTTCC,0.0327 ± 0.034
19,GCCGGTTA,-0.0245 ± 0.051
20,GTTGATGA,0.108 ± 0.0079
21,CCTGTTAC,0.274 ± 0.049
22,TAGTAGAA,-0.0551 ± 0.015
23,TACGAAGA,0.16 ± 0.034
24,ATGGGGGG,-0.078 ± 0.064
25,AGGAACTG,-0.188 ± 0.049

row,Sequence,PBM 8-mer E-score
1,GTGCGCAC,0.157 ± 0.1
2,ATGCGAGG,0.2342 ± 0.0017
3,GAATTCCA,0.0438 ± 0.014
4,AACCACGG,-0.276 ± 0.0092
5,CACACCAC,0.0993 ± 0.072
6,CCCCGCCC,0.355 ± 0.037
7,AACAAATA,0.269 ± 0.024
8,GGTGCCGA,-0.189 ± 0.027
9,CGTCCGTC,-0.11 ± 0.051
10,AATAATGT,0.283 ± 0.0037
11,AATTACCA,0.217 ± 0.039
12,GTGCCGCA,-0.0229 ± 0.078
13,TAGGGGCA,0.267 ± 0.013
14,GCATTATA,0.14 ± 0.041
15,ACCTGCGC,-0.114 ± 0.011
16,GATAATTA,0.0844 ± 0.0069
17,ATCCCCCC,-0.321 ± 0.063
18,CCTTATTA,0.28 ± 0.023
19,GATTGCGA,-0.103 ± 0.03
20,CTGGTGGA,-0.184 ± 0.0071
21,AGGGGTAA,0.202 ± 0.014
22,CAGAGAGA,-0.0625 ± 0.011
23,ACTCGTAA,0.213 ± 0.042
24,ATAGCAAG,0.157 ± 0.0043
25,GACGTATA,0.0136 ± 0.0084

row,Sequence,PBM 8-mer E-score
1,ACAACCCT,-0.0652 ± 0.072
2,CAAATATA,0.151 ± 0.0063
3,AATATCGT,0.091 ± 0.0052
4,GCGCGCGC,0.3223 ± 0.00078
5,ATTTGTTG,0.232 ± 0.0078
6,GATACGCA,0.115 ± 0.031
7,AATTGATG,0.196 ± 0.013
8,ACATATAG,0.131 ± 0.031
9,GTTGGGCA,0.024 ± 0.041
10,ATGAGGTG,0.103 ± 0.034
11,CACGTGTC,0.366 ± 0.032
12,AGTAAGTA,0.126 ± 0.027
13,ATCCACAA,0.0617 ± 0.059
14,ACACGGGT,-0.046 ± 0.012
15,CTGACGCC,-0.0915 ± 0.025
16,CATTACCC,-0.0464 ± 0.014
17,AGCCTTCA,0.149 ± 0.085
18,ATAGTAAT,0.0828 ± 0.014
19,GTTCAGGA,-0.184 ± 0.021
20,AAATATAT,0.313 ± 0.02
21,CTATATTA,0.153 ± 0.015
22,GGCCACAC,-0.0997 ± 0.082
23,GGGGTATA,0.217 ± 0.071
24,CCTTCACG,-0.013 ± 0.075
25,TAATATGA,0.168 ± 0.022

row,Sequence,PBM 8-mer E-score
1,AAGATCTT,0.257 ± 0.052
2,GTGCATCA,0.0577 ± 0.073
3,TAGTTCGA,0.117 ± 0.065
4,CCGTGCAC,0.126 ± 0.009
5,AAATATTC,0.124 ± 0.084
6,AACCATTG,-0.163 ± 0.044
7,CACATGTA,0.338 ± 0.0074
8,AGGTAGCA,0.107 ± 0.065
9,CGACCAAG,-0.128 ± 0.0088
10,CGCGGGGA,0.0556 ± 0.023
11,ACCACGCA,-0.0882 ± 0.019
12,GATAATAC,0.234 ± 0.042
13,TACGAGGA,0.169 ± 0.069
14,GGTCTCTA,-0.0733 ± 0.014
15,CGGGAGGC,-0.24 ± 0.032
16,ACACCCTC,0.0661 ± 0.073
17,CAGGTCCG,-0.237 ± 0.054
18,ATATAACC,0.16 ± 0.041
19,GAGTCGGA,-0.0932 ± 0.037
20,TATTAGAA,0.259 ± 0.036
21,ACATACCC,-0.0475 ± 0.056
22,AAATTATA,0.253 ± 0.069
23,AGCACGTA,0.128 ± 0.038
24,TAATGGGA,0.147 ± 0.011
25,CGAAACAA,0.0409 ± 0.023

row,Sequence,PBM 8-mer E-score
1,ACTCTGCT,-0.214 ± 0.017
2,AGGGCGGG,0.272 ± 0.091
3,ATTATCCA,0.0946 ± 0.055
4,CCACGTGG,0.46 ± 0.0066
5,CGGTAAGA,0.00167 ± 0.075
6,ACGCAGCA,-0.0676 ± 0.011
7,GTAAACGA,-0.00855 ± 0.0052
8,AAAGTGTA,0.185 ± 0.019
9,AACCCCAG,0.0383 ± 0.14
10,GGCATCAC,0.0631 ± 0.11
11,ATAACGTA,0.16 ± 0.052
12,TGCACTAA,0.102 ± 0.019
13,CGTATACC,-0.123 ± 0.0037
14,CGCTACCC,-0.0659 ± 0.038
15,CGTACCCA,0.0446 ± 0.097
16,AAACATAC,0.199 ± 0.015
17,GCCCATAA,0.0149 ± 0.062
18,AGTCTGAC,-0.0779 ± 0.015
19,ACGGTCTC,-0.174 ± 0.083
20,ATTGGCAA,0.105 ± 0.047
21,ACGTTATA,0.105 ± 0.0054
22,AGCTTCTA,-0.0235 ± 0.043
23,GATGATTA,-0.00815 ± 0.038
24,CTACATTC,0.0832 ± 0.066
25,AATTTGAT,-0.0177 ± 0.068

row,Sequence,PBM 8-mer E-score
1,AGGAGGGG,0.297 ± 0.06
2,AGGGTTCC,-0.294 ± 0.015
3,ACCCGCCC,0.274 ± 0.11
4,AGCAGACA,-0.0463 ± 0.0083
5,CCATGGGA,0.123 ± 0.019
6,GGATGGCA,0.267 ± 0.059
7,AGTAGAAT,0.192 ± 0.0085
8,TAGCCCCA,0.35 ± 0.014
9,GCGGGACA,-0.0586 ± 0.068
10,CTACAAGC,-0.00747 ± 0.0035
11,ACGATAGG,0.245 ± 0.015
12,AACGCTCT,-0.0435 ± 0.014
13,CAATACAA,0.234 ± 0.0058
14,CCATGTGA,0.109 ± 0.036
15,AGGGGTGA,0.16 ± 0.05
16,AGCACCTC,0.00592 ± 0.042
17,AGAAATTA,0.0685 ± 0.035
18,GTGTTAAC,-0.018 ± 0.016
19,GCACAACA,0.263 ± 0.066
20,GTATTAAA,0.177 ± 0.05
21,GGCTTCGA,-0.0528 ± 0.016
22,CGATTGAC,-0.0145 ± 0.035
23,AGTGGGTG,0.259 ± 0.0086
24,GTTAGTTA,0.108 ± 0.058
25,AATGAAGT,0.238 ± 0.026

row,Sequence,PBM 8-mer E-score
1,GATAGCTA,0.0488 ± 0.04
2,TGTTAACA,0.301 ± 0.013
3,GGACGTGA,-0.108 ± 0.045
4,AGACGTAA,0.0336 ± 0.059
5,ACTACTGA,-0.123 ± 0.021
6,CAATGAGC,-0.0934 ± 0.018
7,ACGACGAC,-0.124 ± 0.0076
8,AACAAGAT,0.136 ± 0.05
9,CATAATAG,0.258 ± 0.0042
10,CCTAATTA,0.0703 ± 0.012
11,ACCTGCCC,-0.236 ± 0.049
12,CTATTAAA,0.125 ± 0.055
13,AGGCACAG,-0.103 ± 0.026
14,AACCATAT,0.232 ± 0.0038
15,CAGGGGGG,-0.241 ± 0.072
16,GTTCGCTA,-0.0331 ± 0.033
17,CCTCCCAA,0.0447 ± 0.088
18,CCGTATGC,-0.07 ± 0.043
19,GAACCACC,-0.0303 ± 0.047
20,ACGTGGTA,0.216 ± 0.024
21,CATCCCGG,-0.179 ± 0.11
22,GCCGCCCA,-0.145 ± 0.07
23,GCACACGA,-0.00209 ± 0.0015
24,CTCCAATA,0.0951 ± 0.05
25,ATTGTATA,0.273 ± 0.017

row,Sequence,PBM 8-mer E-score
1,AGTTGGGG,0.235 ± 0.015
2,GAGTGGGA,-0.0417 ± 0.045
3,CATAGGAA,0.0608 ± 0.002
4,ACCCCCAT,-0.188 ± 0.066
5,CGGCACAG,-0.151 ± 0.028
6,ACGCAACC,-0.0577 ± 0.0052
7,CATAATTA,0.203 ± 0.039
8,CGTACAAG,-0.0151 ± 0.087
9,ATGAGGGG,0.267 ± 0.0094
10,AGACTGCC,-0.138 ± 0.008
11,GGTTGTTA,0.116 ± 0.038
12,GCGGGAAA,0.0716 ± 0.025
13,GATTAAGA,0.129 ± 0.0066
14,ATAATCAT,0.241 ± 0.044
15,ATAAGAAA,0.144 ± 0.013
16,CACGAATC,-0.015 ± 0.029
17,CGAACATC,0.0524 ± 0.0016
18,ATCAATTA,0.27 ± 0.01
19,AACCCCAC,0.177 ± 0.082
20,ACCCCACC,0.22 ± 0.074
21,GTATTATA,0.238 ± 0.024
22,GATGGCAA,0.242 ± 0.012
23,ATCACCGA,-0.0646 ± 0.084
24,ACAGTCAC,0.0067 ± 0.018
25,ACCCACGT,0.35 ± 0.025

row,Sequence,PBM 8-mer E-score
1,AAAACGAG,-0.00059 ± 0.034
2,AGTGGGTA,0.121 ± 0.042
3,CCTATGAG,-0.157 ± 0.032
4,ATGGGGTC,0.0475 ± 0.043
5,GCCCACAC,0.0967 ± 0.059
6,ACTATGCC,0.101 ± 0.025
7,ATTTTGTA,0.271 ± 0.013
8,CTGCTCTC,-0.0222 ± 0.021
9,ACAATACC,0.247 ± 0.01
10,CCAAGCAA,0.0514 ± 0.029
11,ATGCAATA,0.269 ± 0.021
12,ATATCGAT,0.23 ± 0.013
13,CATATTAA,0.238 ± 0.062
14,CATTCGTC,-0.00288 ± 0.012
15,CTGTGGTC,-0.235 ± 0.017
16,ACGAACTG,-0.134 ± 0.02
17,AGGCCCGG,-0.321 ± 0.063
18,CGGGGGTA,0.0309 ± 0.084
19,AAATATGT,0.148 ± 0.031
